In the supplement of paper PMC6555819:

How the values were obtained:
Test in all cases: PBM binding z-score (relative to random genomic background probes); higher = stronger binding; sequences stand for … in GC…GCGATTGACAGCGTAGAATGAAGG
[1] = system: FXR:RXRa (NR concentration 270 nM, RXRa partner concentration 90 nM)
In short: (§1)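 Binding buffer was PBS pH 7.4 with 2% milk, 0.02% Triton X-100, 1 mM DTT, 0.2 mg/mL BSA and 0.4 mg/ml salmon testes DNA. In it, ligand-free nuclear receptor dimers were incubated 1 h on custom Agilent 4×180K protein-binding microarrays carrying double-stranded probes. Antibodies against each partner (one per run) detected binding, and z-scores were calculated against random background probes after regression normalization of scanned fluorescence.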

[2] = system: LXRa:RXRa (NR concentration 270 nM, RXRa partner concentration 90 nM)
In short: as §1

[3] = system: LXRa homodimer (NR concentration 270 nM)
In short: as §1

[4] = system: LXRb:RXRa (NR concentration 270 nM, RXRa partner concentration 90 nM)
In short: as §1

[5] = system: LXRb homodimer (NR concentration 270 nM)
In short: as §1

[6] = system: PPARa:RXRa (NR concentration 270 nM, RXRa partner concentration 90 nM)
In short: as §1

[7] = system: PPARg:RXRa (NR concentration 180 nM, RXRa partner concentration 90 nM)
In short: as §1

[8] = system: PPARg:RXRa 270nM:90nM, anti-RXR (NR concentration 270 nM, RXRa partner concentration 90 nM)
In short: as §1

[9] = system: PPARg:RXRa 30nM:10nM, anti-RXR (NR concentration 30 nM, RXRa partner concentration 10 nM)
In short: as §1

[10] = system: PPARg:RXRa 90nM:30nM, anti-RXR (NR concentration 90 nM, RXRa partner concentration 30 nM)
In short: as §1

[11] = system: PPARg:RXRa DBDmut IVT, anti-RXR (DBD mutation: RXRa K156A/R161A, NR concentration 270 nM, RXRa partner concentration 90 nM)
In short: as §1

[12] = system: PPARg:RXRa IVT, anti-PPARg (NR concentration 270 nM, RXRa partner concentration 90 nM)
In short: as §1

[13] = system: PPARg DBDmut:RXRa IVT, anti-PPARg (DBD mutation: PPARg1 K132A/R137A, NR concentration 270 nM, RXRa partner concentration 90 nM)
In short: as §1

[14] = system: PPARg DBDmut IVT, anti-PPARg (DBD mutation: PPARg1 K132A/R137A, NR concentration 270 nM)
In short: as §1

[15] = system: PPARg homodimer (NR concentration 180 nM)
In short: as §1

[16] = system: PXR:RXRa (NR concentration 270 nM, RXRa partner concentration 90 nM)
In short: as §1

[17] = system: PXR homodimer (NR concentration 270 nM)
In short: as §1

[18] = system: RARa:RXR (NR concentration 270 nM, RXRa partner concentration 90 nM)
In short: as §1

[19] = system: RARa homodimer (NR concentration 270 nM)
In short: as §1

[20] = system: RARb:RXRa (NR concentration 270 nM, RXRa partner concentration 90 nM)
In short: as §1

Sequence	PBM binding z-score [1]	PBM binding z-score [2]	PBM binding z-score [3]	PBM binding z-score [4]	PBM binding z-score [5]	PBM binding z-score [6]	PBM binding z-score [7]	PBM binding z-score [8]	PBM binding z-score [9]	PBM binding z-score [10]	PBM binding z-score [11]	PBM binding z-score [12]	PBM binding z-score [13]	PBM binding z-score [14]	PBM binding z-score [15]	PBM binding z-score [16]	PBM binding z-score [17]	PBM binding z-score [18]	PBM binding z-score [19]	PBM binding z-score [20]
ATATGTAGGTTAGCTGGGGTCAGTCAGACTAGGC	2.47	4.36	0.893	3.37	0.881	4.38	5.08	4.38	1.86	3.72	6.39	6.31	2.61	1.83	1.96	5.06	1.14	3.81	0.813	2.88
CGCCCAAGGTCAAGGTCAGTGAAAGAGACTCGAA	7.66	5.71	1.02	4.47	1.05	5.96	6.1	5.9	2.41	4.9	3.15	4.18	0.61	-0.556	3.84	4.83	0.538	5.32	1.22	5.62
ACATGTAGGTTAAGGGTCATTCAGGTTGGTTCGC	5.47	4.89	3.12	4.5	1.95	6.02	11.1	9.37	8.78	11	6.63	7.34	4.14	3.37	4.52	5.46	2.78	5.86	2.44	3.53
ATATATAGGTTACATCCGGGTCATTCAGGCTATG	3.03	5.06	2.32	3.45	1.23	4.67	6.17	5.45	2.59	4.8	7.41	7.26	3.67	2.9	2.67	4.12	2.95	4.05	1.77	2.51
CCTATTAGTTGACCATAAGTGCAACCGAAGCTCG	0.669	0.833	1.25	0.757	1.09	0.517	0.672	0.74	0.581	0.574	0.899	0.364	1.12	0.839	1.89	1.11	1.66	0.812	2.6	0.81
CCTACTGGGCCAAAAAGGTCAGTGATGCCGATAA	1.31	1.9	0.693	2.27	-0.789	3.36	2.04	2.9	0.549	1.83	3.45	3.63	-0.398	-1.18	2.33	2.55	0.561	3.29	1.18	3.67
ACAGAGAGGTGAGTGAAGGTAACTCAGCTGGACG	0.855	0.573	-0.279	0.265	0.454	1.26	0.736	0.54	-0.194	0.056	1.71	1.65	0.674	-0.716	0.508	0.337	0.0847	0.565	0.175	1.48
